# About 83,000 compounds went through this panel and 20% of them were active in at least one assay; those are over-represented in the sample as a whole.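 The test compound was applied at a single concentration to cells in 96-well plates for 48 hours, and percent growth was recorded.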 A number with no mark means an inactive call. Active and inactive are the calls of the source. The calls were made as follows: active = growth percent below 10; inactive = the rest.
# Legend:
# Assay in all cases: NCI-60 one-dose screen, 48 h (100 = growth as untreated, 0 = no growth, -100 = all killed)
# Conditions in all cases: 10 µM unless noted
# HCT-15 colon = tested on: HCT-15 colon
# HT29 colon = tested on: HT29 colon
# SNB-75 CNS = tested on: SNB-75 CNS
# SNB-19 CNS = tested on: SNB-19 CNS
# U251 CNS = tested on: U251 CNS
# PC-3 prostate = tested on: PC-3 prostate
# SK-MEL-5 melanoma = tested on: SK-MEL-5 melanoma
# UACC-62 melanoma = tested on: UACC-62 melanoma
# LOX IMVI melanoma = tested on: LOX IMVI melanoma
# SK-MEL-28 melanoma = tested on: SK-MEL-28 melanoma
Structure (SMILES),growth (HCT-15 colon),growth (HT29 colon),growth (SNB-75 CNS),growth (SNB-19 CNS),growth (U251 CNS),growth (PC-3 prostate),growth (SK-MEL-5 melanoma),growth (UACC-62 melanoma),growth (LOX IMVI melanoma),growth (SK-MEL-28 melanoma)
O=C(CN1N=C(c2ccc(F)cc2)CCC1=O)Nc1nc2ccccc2s1,86%,1.85% (active),-49.1% (active),94.4%,16%,5.7% (active),89.3%,79.6%,-89.5% (active),100%
O=C1C(Cl)=C(Nc2ccc3c(c2NC2=C(Cl)C(=O)c4ccccc4C2=O)C(=O)c2ccccc2C3=O)C(=O)c2ccccc21,15.6%,5.49% (active),-15.1% (active),29.1%,14.3%,11%,-95.5% (active),-62.6% (active),3.18% (active),47.1%
Nc1ccccc1NC(=O)c1ccc(CSc2nc(N3CCOCC3)c3cccn3n2)cc1,20.1%,0.895% (active),20.3%,32.7%,2.15% (active),23.1%,-41.1% (active),-31.9% (active),-38.6% (active),16.3%
COc1ccc(-n2cc(COc3ccc4c5ccnc(C)c5n(CC(C)C)c4c3)nn2)cc1,63.4%,16%,61.8%,78.4%,69.9%,55.6%,58.2%,71%,77.3%,87.4%
O=C1Nc2ccc(Cl)cc2/C1=N/c1nc(-c2ccc(F)cc2)cs1,43.9%,22.6%,58.6%,34.1%,25.4%,17.4%,41.7%,7.64% (active),19.5%,42.6%
COC(=O)/C=C/c1cc(OC)c2c(c1)[C@@H](C(=O)OC)[C@H](c1ccc(OC)c(OC)c1)O2,32.2%,11%,-3.43% (active),35%,25.1%,32.9%,9.73% (active),33.6%,51.1%,63.4%
O=CN1N=C(c2ccc(F)cc2)CC1c1cccc(Nc2ccnc3cc(C(F)(F)F)ccc23)c1 (stereo not given),58%,47.8%,92%,63.9%,53.2%,41.8%,-15.2% (active),53.4%,40.2%,82.2%
O=C1CC23OC(C(O)c4ccccc4N12)C1C(c2ccccc2)=NOC13 (stereo not given),29.7%,13.9%,33.4%,44%,40.2%,50%,31.7%,28.2%,37.8%,64.1%
COC(=O)/C=C1\SC(=Nc2ccc(C(F)(F)F)cc2)N(CCc2c[nH]c3ccccc23)C1=O,-71.4% (active),-34.1% (active),59.2%,-51.7% (active),-87.8% (active),-61.1% (active),-88.8% (active),-62.5% (active),-97% (active),-58.9% (active)
CSc1nc(-c2ccco2)c2c(N)[nH]nc2n1,102%,93.6%,103%,110%,103%,101%,100%,92.2%,92.3%,112%
COc1ccc2nc(-c3ccc(Cl)cc3)cc(-c3nnc(SCC(=O)Nc4ccc(/C(C)=N\O)cc4)o3)c2c1,23.6%,24.5%,39.9%,-18.2% (active),-15.2% (active),13.7%,71.5%,45.2%,25.3%,72.6%
NS(=O)(=O)c1ccc(N2Cc3cc(Cl)ccc3OC3=C2C(=O)N(CC2CCCCC2)C3=O)cc1,-79.2% (active),-67.4% (active),-98.4% (active),-6.19% (active),-91.3% (active),-61.9% (active),-94.4% (active),-76.1% (active),-86.2% (active),-93.1% (active)
Nc1c(C(=O)Nc2ccccc2)sc2nc3c(cc12)CN(C(=O)OCc1ccccc1)CC3,37.3%,15.7%,49.6%,56.1%,37.8%,46%,36%,43%,40.8%,62.3%
COC(=O)c1cc2c3c(cc(O)c2[nH]1)N(C(=O)C1Cc2cc(OC)c(OC)c(OC)c2N1)CC3CCl (stereo not given),1.13% (active),-7.58% (active),-32.9% (active),-52% (active),-54.9% (active),-17.1% (active),-94.6% (active),-61% (active),-94.2% (active),-6.29% (active)
COc1ccccc1C(=O)/C=C/c1cc2cccc(OC)c2[nH]c1=O,-12.5% (active),-39.1% (active),34.3%,-4.63% (active),-55.7% (active),31.1%,-39.2% (active),-29.1% (active),-63.5% (active),2.94% (active)
O=c1[nH]c(-c2cccc(F)c2)cc2cc(F)ccc12,16.7%,6.64% (active),12.1%,26.6%,21.6%,16.3%,42.2%,36.4%,43.3%,61.7%
CC(=O)c1cnc(-c2ccccc2)nc1CBr,63.5%,43.5%,73.4%,81%,79.5%,73%,91.6%,84.3%,-39.9% (active),104%
COc1cccc(NC(=O)Nc2ccc(Oc3ncnc4[nH]c(C)c(C)c34)cc2)c1,87.9%,75.4%,87.2%,89.7%,76.9%,80.8%,88%,74.2%,-54.9% (active),103%
O=[N+]([O-])c1cccc(CN(Cc2cccc([N+](=O)[O-])c2O)c2ccccc2)c1O,69.4%,56.1%,86.1%,92%,85.4%,71.1%,90.5%,69.6%,79.6%,96.7%
COc1ccc2c(c1)/C(=C1\S/C(=N/c3nnc(C)s3)NC1=O)C(=O)N2Cc1ccc(Cl)cc1,28%,54.7%,71%,35.7%,26%,36.6%,30.9%,32.8%,39.4%,49.2%
CC(C)NS(=O)(=O)c1cccc(-c2ccc3c(=O)n(CCCN)c4c(c3c2)C(=O)c2ccccc2-4)c1,102%,89.6%,82.3%,111%,104%,102%,98.8%,108%,94.4%,110%
COc1cc(-c2cn(-c3ccc(Cl)c(Cl)c3)c(=O)[nH]2)cc(OC)c1OC,103%,102%,104%,81.6%,95.6%,104%,101%,95.3%,97.7%,110%
O=C(Nc1ccc2ncnc(Nc3cccc(C(F)(F)F)c3)c2c1)c1cccs1,38.9%,18%,89.2%,40.1%,17%,20.9%,61.1%,67.5%,65.5%,89.1%
COc1ccc(-c2[nH]c3ccc(OC)cc3c2C=C(C#N)C#N)cc1,38.6%,15%,21.3%,76.2%,35.7%,21.7%,15.5%,33.1%,63%,54.2%
CC[C@H](Nc1ncnc2nc[nH]c12)c1nc2cccc(CC(=O)c3ccc(C(=O)NO)cc3)c2c(=O)n1-c1ccccc1,102%,82%,56.3%,93.2%,89.3%,73.6%,96.6%,79.9%,91.7%,90.2%
O=c1c2ccccc2n(CC(O)CN2CCCC2)c2c(Br)cccc12 (stereo not given),103%,103%,79%,84.7%,98.8%,95.9%,96.8%,119%,96.6%,96.9%
O=[N+]([O-])c1ccc(N=Nc2c(O)c(N=Nc3cc([N+](=O)[O-])cc([N+](=O)[O-])c3O)cc(N=Nc3cc(S(=O)(=O)O)cc4cc(S(=O)(=O)O)cc(O)c34)c2O)cc1,101%,99.1%,91.1%,105%,105%,86.7%,108%,95.5%,90.1%,99%
